According to PubChem BioAssay AID1159580 (chemical genetic matrix, 2015):
Screen size: about 5,500 compounds; about 2,000 (36%) were called active. About 18% were inconclusive and are not listed. No stated cut-off is given here; in the data, active means normalized growth mostly below about 0.91 (no sharp cut-off); inconclusive means no clear call, values can overlap the other calls; inactive means mostly above about 0.92. Some of the results follow.

Assay: chemical genetic growth profiling, strain panel (AID 1159580);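 further: tested at 20 µM; growth read once vehicle control cultures reached saturation at 30 °C; 1 = growth at the plate median or of vehicle wells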
Conditions: growth OD
[1] = S. cerevisiae deletion strains, locus YDL101C, strain DUN1, stronger effect = lower value
[2] = S. cerevisiae deletion strains, locus YHR030C, strain SLT2, stronger effect = lower value

Measured: normalized growth

CCOC(=O)C(O)(c1ccc(NC(=O)Nc2ccc(Cl)cc2)cc1)C(F)(F)F (stereo unspecified)
inactive: S. cerevisiae deletion strains, locus YAR019C, strain CDC15, stronger effect = lower value 0.993 | S. cerevisiae deletion strains, locus YBL105C, strain PKC1, stronger effect = lower value 0.985 | S. cerevisiae deletion strains, locus YBR135W, strain CKS1, stronger effect = lower value 0.997 | S. cerevisiae deletion strains, locus YBR136W, strain MEC1, stronger effect = lower value 0.985 | S. cerevisiae deletion strains, locus YBR160W, strain CDC28, stronger effect = lower value 0.99 | S. cerevisiae deletion strains, locus YDL017W, strain CDC7, stronger effect = lower value 0.989 | S. cerevisiae deletion strains, locus YDL028C, strain MPS1, stronger effect = lower value 0.987 | [1] 0.982 | S. cerevisiae deletion strains, locus YDL108W, strain KIN28, stronger effect = lower value 0.986 | S. cerevisiae deletion strains, locus YDL132W, strain cdc53, stronger effect = lower value 0.993 | S. cerevisiae deletion strains, locus YDL214C, strain PRR2, stronger effect = lower value 1.03 | S. cerevisiae deletion strains, locus YDR052C, strain DBF4, stronger effect = lower value 0.984 | S. cerevisiae deletion strains, locus YDR054C, strain cdc34, stronger effect = lower value 0.986 | S. cerevisiae deletion strains, locus YDR226W, strain ADK1, stronger effect = lower value 0.993 | S. cerevisiae deletion strains, locus YDR477W, strain SNF1, stronger effect = lower value 1.01 | S. cerevisiae deletion strains, locus YER123W, strain YCK3, stronger effect = lower value 1.01 | S. cerevisiae deletion strains, locus YER133W, strain GLC7, stronger effect = lower value 1 | S. cerevisiae deletion strains, locus YFL009W, strain cdc4, stronger effect = lower value 0.997 | S. cerevisiae deletion strains, locus YFL029C, strain CAK1, stronger effect = lower value 0.99 | S. cerevisiae deletion strains, locus YFR003C, strain YPI1, stronger effect = lower value 0.988 | S. cerevisiae deletion strains, locus YFR019W, strain FAB1, stronger effect = lower value 0.988 | S. cerevisiae deletion strains, locus YFR028C, strain CDC14, stronger effect = lower value 0.992 | S. cerevisiae deletion strains, locus YGR040W, strain KSS1, stronger effect = lower value 0.999 | S. cerevisiae deletion strains, locus YGR052W, strain FMP48, stronger effect = lower value 0.991 | S. cerevisiae deletion strains, locus YGR092W, strain DBF2, stronger effect = lower value 0.924 | [2] 1.06 | S. cerevisiae deletion strains, locus YHR079C, strain IRE1, stronger effect = lower value 1.04 | S. cerevisiae deletion strains, locus YHR082C, strain KSP1, stronger effect = lower value 1.05 | S. cerevisiae deletion strains, locus YHR205W, strain SCH9, stronger effect = lower value 0.935 | S. cerevisiae deletion strains, locus YIL147C, strain SLN1, stronger effect = lower value 0.981 | S. cerevisiae deletion strains, locus YJL095W, strain BCK1, stronger effect = lower value 0.915 | S. cerevisiae deletion strains, locus YJL128C, strain PBS2, stronger effect = lower value 0.956 | S. cerevisiae deletion strains, locus YJL157C, strain FAR1, stronger effect = lower value 1 | S. cerevisiae deletion strains, locus YJR016C, strain ILV3, stronger effect = lower value 0.994 | S. cerevisiae deletion strains, locus YJR066W, strain TOR1 (second series), stronger effect = lower value 0.977 | S. cerevisiae deletion strains, locus YJR066W, strain TOR1, stronger effect = lower value 1.03 | S. cerevisiae deletion strains, locus YKL048C, strain ELM1, stronger effect = lower value 1.01 | S. cerevisiae deletion strains, locus YKL067W, strain YNK1, stronger effect = lower value 0.994 | S. cerevisiae deletion strains, locus YKL101W, strain HSL1, stronger effect = lower value 0.975 | S. cerevisiae deletion strains, locus YKL193C, strain SDS22, stronger effect = lower value 0.987 | S. cerevisiae deletion strains, locus YKL203C, strain TOR2, stronger effect = lower value 1.04 | S. cerevisiae deletion strains, locus YLR113W, strain HOG1, stronger effect = lower value 0.963 | S. cerevisiae deletion strains, locus YLR133W, strain CKI1, stronger effect = lower value 1.01 | S. cerevisiae deletion strains, locus YLR403W, strain SFP1, stronger effect = lower value 0.973 | S. cerevisiae deletion strains, locus YML070W, strain DAK1, stronger effect = lower value 0.992 | S. cerevisiae deletion strains, locus YMR001C, strain CDC5, stronger effect = lower value 0.983 | S. cerevisiae deletion strains, locus YMR205C, strain PFK2 (second series), stronger effect = lower value 0.991 | S. cerevisiae deletion strains, locus YMR277W, strain FCP1, stronger effect = lower value 0.999 | S. cerevisiae deletion strains, locus YNL006W, strain LST8, stronger effect = lower value 1.01 | S. cerevisiae deletion strains, locus YNL020C, strain ARK1, stronger effect = lower value 1 | S. cerevisiae deletion strains, locus YNL161W, strain CBK1, stronger effect = lower value 0.998 | S. cerevisiae deletion strains, locus YNL183C, strain NPR1, stronger effect = lower value 1.01 | S. cerevisiae deletion strains, locus YNL207W, strain RIO2, stronger effect = lower value 0.983 | S. cerevisiae deletion strains, locus YNL222W, strain SSU72, stronger effect = lower value 0.979 | S. cerevisiae deletion strains, locus YNL307C, strain MCK1 (second series), stronger effect = lower value 0.924 | S. cerevisiae deletion strains, locus YOL078W, strain AVO1, stronger effect = lower value 0.982 | S. cerevisiae deletion strains, locus YOL136C, strain PFK27, stronger effect = lower value 0.992 | S. cerevisiae deletion strains, locus YOR061W, strain CKA2, stronger effect = lower value 1 | S. cerevisiae deletion strains, locus YOR119C, strain RIO1, stronger effect = lower value 1.08 | S. cerevisiae deletion strains, locus YOR231W, strain MKK1, stronger effect = lower value 0.986 | S. cerevisiae deletion strains, locus YOR329C, strain SCD5, stronger effect = lower value 0.992 | S. cerevisiae deletion strains, locus YPL031C, strain PHO85, stronger effect = lower value 0.987 | S. cerevisiae deletion strains, locus YPL153C, strain RAD53, stronger effect = lower value 1.03 | S. cerevisiae deletion strains, locus YPL204W, strain HRR25, stronger effect = lower value 1 | S. cerevisiae deletion strains, locus YPL209C, strain IPL1, stronger effect = lower value 0.996 | S. cerevisiae deletion strains, locus YPL256C, strain CLN2, stronger effect = lower value 1.11 | S. cerevisiae deletion strains, locus YPR025C, strain CCL1, stronger effect = lower value 0.99 | S. cerevisiae deletion strains, locus YPR106W, strain ISR1, stronger effect = lower value 0.992 | S. cerevisiae deletion strains, locus YPR111W, strain DBF20, stronger effect = lower value 0.986 | S. cerevisiae deletion strains, strain NNK1, stronger effect = lower value 0.998 | S. cerevisiae deletion strains, strain TSCII, stronger effect = lower value 0.993

COc1cccc(CC(=O)NN)c1
inactive: S. cerevisiae deletion strains, locus YAL013W, strain DEP1, stronger effect = lower value 0.982 | S. cerevisiae deletion strains, locus YBR229C, strain ROT2, stronger effect = lower value 1.02 | [1] 1.05 | S. cerevisiae deletion strains, locus YDL134C, strain PPH21, stronger effect = lower value 0.995 | S. cerevisiae deletion strains, locus YDR150W, strain NUM1, stronger effect = lower value 1.03 | S. cerevisiae deletion strains, locus YEL061C, strain CIN8, stronger effect = lower value 1 | S. cerevisiae deletion strains, locus YGR078C, strain PAC10, stronger effect = lower value 1.04 | S. cerevisiae deletion strains, locus YGR229C, strain SMI1, stronger effect = lower value 0.999 | [2] 1.06 | S. cerevisiae deletion strains, locus YHR087W, strain rtc3, stronger effect = lower value 0.971 | S. cerevisiae deletion strains, locus YJL187C, strain SWE1, stronger effect = lower value 0.981 | S. cerevisiae deletion strains, locus YJR043C, strain POL32, stronger effect = lower value 1.02 | S. cerevisiae deletion strains, locus YJR075W, strain HOC1, stronger effect = lower value 0.991 | S. cerevisiae deletion strains, locus YKL190W, strain CNB1, stronger effect = lower value 1 | S. cerevisiae deletion strains, locus YLR039C, strain RIC1, stronger effect = lower value 1.02 | S. cerevisiae deletion strains, locus YLR058C, strain SHM2 (second series), stronger effect = lower value 0.987 | S. cerevisiae deletion strains, locus YLR085C, strain ARP6, stronger effect = lower value 0.995 | S. cerevisiae deletion strains, locus YLR262C, strain YPT6, stronger effect = lower value 0.98 | S. cerevisiae deletion strains, locus YML094W, strain GIM5, stronger effect = lower value 0.982 | S. cerevisiae deletion strains, locus YMR219W, strain ESC1, stronger effect = lower value 0.986 | S. cerevisiae deletion strains, locus YMR263W, strain SAP30, stronger effect = lower value 1 | S. cerevisiae deletion strains, locus YMR307W, strain GAS1, stronger effect = lower value 0.987 | S. cerevisiae deletion strains, locus YNL153C, strain GIM3, stronger effect = lower value 1.04 | S. cerevisiae deletion strains, locus YNL298W, strain CLA4 (second series), stronger effect = lower value 1.02 | S. cerevisiae deletion strains, locus YNL322C, strain KRE1, stronger effect = lower value 1.01 | S. cerevisiae deletion strains, locus YNR030W, strain Alg12, stronger effect = lower value 0.986 | S. cerevisiae deletion strains, locus YPL055C, strain LGE1, stronger effect = lower value 0.96 | S. cerevisiae deletion strains, locus YPL241C, strain CIN2, stronger effect = lower value 1.01 | S. cerevisiae deletion strains, locus YPR135W, strain CTF4, stronger effect = lower value 1.04 | S. cerevisiae strains, strain wild type, stronger effect = lower value 1.02
